Data reported in PubChem BioAssay (NCI).
About 83,000 compounds went through this panel and 20% of them were active in at least one assay; those are over-represented in the sample as a whole.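 Single-dose data. Exposure time 48 hours. Values below 10 considered active.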 Unmarked numbers belong to inactive results. Activity calls are given as the source filed them.

Assays:
Assay in all cases: NCI-60 one-dose screen, 48 h (100 = growth as untreated, 0 = no growth, -100 = all killed)
Conditions in all cases: 10 µM unless noted
DU-145 prostate = test system: DU-145 prostate
K-562 leukemia = test system: K-562 leukemia
MALME-3M melanoma = test system: MALME-3M melanoma
MDA-MB-231 breast = test system: MDA-MB-231 breast
RXF 393 renal = test system: RXF 393 renal
SF-268 CNS = test system: SF-268 CNS
SF-295 CNS = test system: SF-295 CNS
SF-539 CNS = test system: SF-539 CNS
UACC-257 melanoma = test system: UACC-257 melanoma
M14 melanoma = test system: M14 melanoma
HCT-15 colon = test system: HCT-15 colon
HT29 colon = test system: HT29 colon
SNB-75 CNS = test system: SNB-75 CNS
SNB-19 CNS = test system: SNB-19 CNS
PC-3 prostate = test system: PC-3 prostate
UACC-62 melanoma = test system: UACC-62 melanoma
LOX IMVI melanoma = test system: LOX IMVI melanoma
SK-MEL-28 melanoma = test system: SK-MEL-28 melanoma
SK-MEL-5 melanoma = test system: SK-MEL-5 melanoma
U251 CNS = test system: U251 CNS

SMILES | growth (DU-145 prostate) | growth (K-562 leukemia) | growth (MALME-3M melanoma) | growth (MDA-MB-231 breast) | growth (RXF 393 renal) | growth (SF-268 CNS) | growth (SF-295 CNS) | growth (SF-539 CNS) | growth (UACC-257 melanoma) | growth (M14 melanoma) | growth (HCT-15 colon) | growth (HT29 colon) | growth (SNB-75 CNS) | growth (SNB-19 CNS) | growth (PC-3 prostate) | growth (UACC-62 melanoma) [%] | growth (LOX IMVI melanoma) | growth (SK-MEL-28 melanoma) | growth (SK-MEL-5 melanoma) | growth (U251 CNS) [%]
Cc1ccc(-c2nnc(COc3ccc(-c4nnc(N)s4)cc3)o2)cc1 | 100% | 91.1% | 67.6% | 87.8% | 58% | 79.6% | 7.56% (active) | 109% | 112% | 88.1% | 81.3% | 81.5% | 94.2% | 86% | 83.9% | 83.2 | 26% | 98.3% | – | –
CCCCCCCCCCCC(=O)[O][Sn]([CH2]CCC)([CH2]CCC)[CH2]CCC | -98.7% (active) | -29.9% (active) | -96.1% (active) | -94.6% (active) | -72.4% (active) | -83.7% (active) | -83.8% (active) | -97.7% (active) | -96.5% (active) | -99.6% (active) | -87.2% (active) | -90.3% (active) | -100% (active) | -95.5% (active) | -92.6% (active) | – | -90.1% (active) | -99.1% (active) | -97.8% (active) | –
COc1ccc(-c2c(-c3cc4c(c(OC)c3OC)OCO4)noc2N)cc1 | 12.2% | 16.1% | 56.7% | 48.7% | -13.6% (active) | 45.8% | 2.69% (active) | 1.11% (active) | 66.8% | 12.6% | 27% | – | 22.8% | 40.6% | 12.2% | 37.5 | 43.7% | 49.7% | 16.5% | 32.4
O=C1/C(=C/c2ccc([N+](=O)[O-])cc2)Oc2ccc(O)cc21 | 103% | 41.7% | 91.8% | 89% | 92.6% | 89.9% | 68.2% | 86.4% | 67.3% | 97.8% | 84.3% | 46.8% | 95.7% | – | – | 41.4 | 60% | 107% | 86.8% | 63.6
COc1cc(C(=O)N(C(C)C)C2CCCCC2)cc(OC)c1OC | 112% | 98.7% | 99.5% | 127% | 97.4% | 98.1% | 109% | 101% | 93.7% | 132% | 103% | – | 87.6% | 97.9% | 89.8% | 96.5 | 94.6% | 105% | – | 102
ONc1nc(NO)c2[nH]cnc2n1 | 74.6% | 23% | 90.8% | 77.4% | 86.1% | 58.8% | 91% | 103% | 105% | 76.7% | 89.9% | 109% | 88.6% | – | 69.2% | – | 26% | 91% | 102% | –
Cc1cccc2c(=O)c3c(sc12)c(NCCNCCO)nc1ccccc13 | 27.3% | -65.7% (active) | -42.2% (active) | -15.3% (active) | 38.1% | 56.6% | 65% | 50.6% | 77.8% | -56.4% (active) | 0.304% (active) | – | 32.8% | 49.6% | 38.7% | 26 | -89.8% (active) | -67.4% (active) | 39.5% | 13.4
CCCC1=NNC(=O)C1 | 125% | 100% | 101% | 122% | 113% | 108% | 97.5% | 89.8% | 90.9% | 104% | 103% | 103% | 93.8% | – | 91.1% | 114 | 108% | 104% | 104% | –
Cn1c(=O)c(S(=O)(=O)c2ccccc2)cc2ccc3c(cnn3-c3ccc(Cl)cc3)c21 | 82.9% | 91.6% | 85.1% | 75.7% | 55.8% | 80.6% | 90.2% | 45% | 83.4% | 83.7% | 73% | 79.2% | 38.9% | – | 79.9% | 89.1 | 78.9% | 84.6% | 84.6% | –
O=S(=O)(Nc1ccccc1Cl)c1ccc(-c2cnc(C3CC3)o2)cc1 | 13.5% | 20.1% | 47.3% | 34.8% | -27% (active) | 53.5% | 12.2% | -22.7% (active) | 69.4% | 19% | 24.4% | 12.5% | -13.4% (active) | – | – | 40.2 | 44.5% | 59.3% | 17.3% | 25
O=C(CC(O)c1ccccc1)Nc1ccccn1 (stereo not given) | 104% | 84.1% | 94.2% | 104% | 131% | 103% | 108% | 97.6% | 94.9% | 99.7% | 101% | 103% | 85.9% | – | – | 98.3 | 98.4% | 103% | 116% | 102
O=c1c2cc(F)ccc2oc2c(NCCNCCO)nc3ccccc3c12 | 35.8% | -36.9% (active) | 56.4% | 40.4% | 34.3% | 47.5% | 63.6% | 46.3% | 92% | 60.1% | 28.1% | – | 50.2% | 45.1% | 38.6% | 77.7 | 13.8% | 50.2% | 61.6% | 36.1
COc1cccc(-c2ccc3c(c2)C2CCN(Cc4ccccc4)C3C2)c1 (stereo not given) | 95.6% | 22.7% | 62.8% | 88.8% | 98% | 86.9% | 81.2% | 85.1% | 78.7% | 72.2% | 57.8% | – | 77% | 90.4% | 66.5% | 83.6 | 85.5% | 85.7% | 99.4% | –
Nc1nc(N)c(C=Nc2ccc(Br)cc2)c(Nc2ccc(Br)cc2)n1 | 107% | 92.2% | 119% | 86.1% | 78.9% | 81% | 83.5% | 101% | 83.1% | 97.2% | 88.5% | – | 91.3% | 99.8% | – | 87 | 81% | 106% | 108% | 95.1
O=c1oc2ccccc2cc1-c1csc(N/N=C/c2cc3ccccc3nc2Cl)n1 | 87.6% | 108% | 103% | 79.1% | 111% | 106% | 97.8% | 96.1% | 115% | 115% | 101% | – | 96.7% | 96.1% | 95% | 91.8 | 101% | 102% | 98.4% | 97.2
Cc1nn(-c2ccccc2)c2nc3nc4c(c(N)c3c(-c3ccc(Cl)cc3)c12)CCC4 | 90.1% | 27.7% | 109% | 88.1% | 79.9% | 102% | 92.1% | 90% | 91.4% | 98.6% | 76.5% | – | 86.2% | 111% | 88.2% | 102 | 62.5% | 96.9% | 99.4% | –
CCCCCCCC/C=C\CCCCCCCCOc1cccc(CC(=O)NCC[N+]2(C)CCOCC2)c1 | 93.6% | 73.4% | 93.3% | 87.2% | 6.07% (active) | 70.2% | 89.1% | 96.2% | 93.6% | 87% | 96.7% | – | 49.9% | 72.3% | 33.3% | 80.2 | 91.3% | 102% | 99.8% | 51
